Test results taken from the supplement of paper PMC11732987, “Enantioselective OTUD7B fragment discovery through chemoproteomics screening and high-throughput optimisation” (Communications Chemistry, 2025).

How the values were obtained:
Test in all cases: log2 ratio of Biotin-Ahx-Ub-VS probe labelling (fragment/DMSO); higher = less target engagement (more negative = stronger competition), active = hit call of the paper (q ≤ 0.05, log2 ratio ≤ -1)
Conditions in all cases: compound concentration: 200 uM; treatment time: 3 h
USP34 = USP34 (UniProt Q70CQ2)
Chain of USP34 (Q70CQ2 whole entry, the tested form may be a part): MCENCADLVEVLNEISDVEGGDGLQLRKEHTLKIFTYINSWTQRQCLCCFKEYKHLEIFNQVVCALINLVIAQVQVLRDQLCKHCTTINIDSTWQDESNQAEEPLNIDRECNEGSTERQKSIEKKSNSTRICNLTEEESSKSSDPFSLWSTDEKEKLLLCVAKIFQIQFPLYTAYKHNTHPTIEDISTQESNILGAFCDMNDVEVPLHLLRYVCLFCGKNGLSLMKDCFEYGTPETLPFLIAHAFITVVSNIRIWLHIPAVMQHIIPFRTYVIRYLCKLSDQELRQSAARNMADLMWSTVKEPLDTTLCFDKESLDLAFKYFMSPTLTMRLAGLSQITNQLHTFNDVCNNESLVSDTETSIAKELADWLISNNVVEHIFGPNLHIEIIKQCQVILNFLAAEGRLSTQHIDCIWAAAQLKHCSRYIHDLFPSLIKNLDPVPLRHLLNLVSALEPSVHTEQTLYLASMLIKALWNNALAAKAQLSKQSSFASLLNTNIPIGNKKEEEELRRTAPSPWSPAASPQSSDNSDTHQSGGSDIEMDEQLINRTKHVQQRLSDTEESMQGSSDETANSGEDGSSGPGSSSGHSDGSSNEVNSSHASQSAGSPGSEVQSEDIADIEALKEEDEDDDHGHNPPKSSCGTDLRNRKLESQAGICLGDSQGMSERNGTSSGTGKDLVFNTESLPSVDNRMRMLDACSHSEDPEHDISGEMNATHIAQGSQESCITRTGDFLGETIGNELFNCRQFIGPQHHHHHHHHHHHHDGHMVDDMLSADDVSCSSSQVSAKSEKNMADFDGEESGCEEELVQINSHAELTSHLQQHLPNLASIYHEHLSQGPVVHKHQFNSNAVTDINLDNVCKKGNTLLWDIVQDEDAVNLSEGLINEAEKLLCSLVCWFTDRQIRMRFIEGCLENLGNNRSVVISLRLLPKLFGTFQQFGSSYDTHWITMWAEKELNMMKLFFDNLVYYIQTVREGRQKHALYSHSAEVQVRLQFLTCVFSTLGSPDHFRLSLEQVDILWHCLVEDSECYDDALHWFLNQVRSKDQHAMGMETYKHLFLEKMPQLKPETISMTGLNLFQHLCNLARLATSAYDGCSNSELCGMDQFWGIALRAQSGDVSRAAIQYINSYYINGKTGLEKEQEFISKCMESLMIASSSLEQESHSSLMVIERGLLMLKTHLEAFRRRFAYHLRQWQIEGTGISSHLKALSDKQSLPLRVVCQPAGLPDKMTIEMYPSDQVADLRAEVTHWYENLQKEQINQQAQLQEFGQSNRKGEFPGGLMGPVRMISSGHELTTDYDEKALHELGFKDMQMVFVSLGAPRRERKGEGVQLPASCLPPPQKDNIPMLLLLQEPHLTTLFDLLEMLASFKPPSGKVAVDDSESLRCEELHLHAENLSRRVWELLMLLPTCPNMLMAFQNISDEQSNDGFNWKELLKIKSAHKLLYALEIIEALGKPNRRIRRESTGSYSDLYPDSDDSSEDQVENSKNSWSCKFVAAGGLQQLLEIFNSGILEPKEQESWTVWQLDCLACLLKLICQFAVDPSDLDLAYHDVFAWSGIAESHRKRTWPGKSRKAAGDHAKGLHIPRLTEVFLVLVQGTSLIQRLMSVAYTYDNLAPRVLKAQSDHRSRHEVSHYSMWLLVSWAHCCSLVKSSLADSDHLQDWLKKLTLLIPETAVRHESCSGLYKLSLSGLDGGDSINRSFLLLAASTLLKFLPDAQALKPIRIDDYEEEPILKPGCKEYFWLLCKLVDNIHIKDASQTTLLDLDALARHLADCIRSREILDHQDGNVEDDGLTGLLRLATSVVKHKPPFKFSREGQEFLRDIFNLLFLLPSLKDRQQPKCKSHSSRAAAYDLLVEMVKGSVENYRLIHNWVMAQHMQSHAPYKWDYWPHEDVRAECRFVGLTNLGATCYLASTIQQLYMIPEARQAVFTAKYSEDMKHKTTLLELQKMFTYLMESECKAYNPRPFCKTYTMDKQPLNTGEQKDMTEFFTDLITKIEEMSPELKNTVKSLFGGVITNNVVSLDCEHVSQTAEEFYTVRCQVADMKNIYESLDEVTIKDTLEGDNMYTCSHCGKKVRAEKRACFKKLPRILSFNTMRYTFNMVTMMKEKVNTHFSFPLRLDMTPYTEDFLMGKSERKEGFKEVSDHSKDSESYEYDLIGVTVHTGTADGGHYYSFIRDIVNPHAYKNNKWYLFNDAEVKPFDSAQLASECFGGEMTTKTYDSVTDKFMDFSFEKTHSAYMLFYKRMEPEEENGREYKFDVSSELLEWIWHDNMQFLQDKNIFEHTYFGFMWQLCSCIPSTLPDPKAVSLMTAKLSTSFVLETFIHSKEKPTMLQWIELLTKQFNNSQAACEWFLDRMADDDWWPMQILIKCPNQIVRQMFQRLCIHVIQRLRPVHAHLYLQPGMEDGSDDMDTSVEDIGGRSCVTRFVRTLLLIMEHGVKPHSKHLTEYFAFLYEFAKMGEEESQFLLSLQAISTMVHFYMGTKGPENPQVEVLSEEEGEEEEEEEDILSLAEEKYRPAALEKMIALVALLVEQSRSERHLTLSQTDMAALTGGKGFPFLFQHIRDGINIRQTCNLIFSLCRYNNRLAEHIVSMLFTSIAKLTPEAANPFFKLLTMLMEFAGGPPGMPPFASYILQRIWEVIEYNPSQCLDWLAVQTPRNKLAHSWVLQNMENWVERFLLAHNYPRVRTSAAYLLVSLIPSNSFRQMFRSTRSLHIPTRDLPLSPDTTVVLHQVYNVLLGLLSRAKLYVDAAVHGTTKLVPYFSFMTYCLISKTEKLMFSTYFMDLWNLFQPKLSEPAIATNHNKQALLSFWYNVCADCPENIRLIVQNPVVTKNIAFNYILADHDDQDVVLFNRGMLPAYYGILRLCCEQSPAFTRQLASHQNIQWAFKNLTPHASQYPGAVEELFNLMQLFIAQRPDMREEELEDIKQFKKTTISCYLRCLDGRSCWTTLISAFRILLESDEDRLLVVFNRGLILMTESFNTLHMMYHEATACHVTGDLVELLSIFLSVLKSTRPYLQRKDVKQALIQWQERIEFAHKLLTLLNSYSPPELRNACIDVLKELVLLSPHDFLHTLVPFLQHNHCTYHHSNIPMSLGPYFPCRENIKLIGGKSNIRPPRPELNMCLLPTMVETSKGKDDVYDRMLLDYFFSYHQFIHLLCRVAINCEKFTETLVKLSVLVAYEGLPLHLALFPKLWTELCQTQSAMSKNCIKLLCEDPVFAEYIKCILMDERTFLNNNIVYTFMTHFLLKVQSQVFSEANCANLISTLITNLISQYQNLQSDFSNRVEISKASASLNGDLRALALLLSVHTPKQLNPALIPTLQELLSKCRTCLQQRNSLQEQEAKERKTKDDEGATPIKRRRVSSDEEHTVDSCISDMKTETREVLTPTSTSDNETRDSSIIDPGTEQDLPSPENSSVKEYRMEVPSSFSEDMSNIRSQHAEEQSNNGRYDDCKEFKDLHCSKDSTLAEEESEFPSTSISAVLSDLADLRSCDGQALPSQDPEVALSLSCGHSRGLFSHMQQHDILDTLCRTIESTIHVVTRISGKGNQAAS
How it was run: (§1)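 Global-median-normalised Spectronaut label-free quantities were compared by unpaired t-test, and values are average log2 ratios of fragment over vehicle. Only proteins with ≥2 unique peptides were used. HEK293T lysate (495 µg per sample) was treated in triplicate with fragment at 200 µM or vehicle for 3 h and then with Biotin-Ahx-Ub-VS at 0.5 µM final for 1 h. Labelled DUBs were then NeutrAvidin-enriched, digested with LysC and trypsin, and run by diaPASEF LC-MS/MS.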

USP36 = target: T1, USP36 (UniProt Q9P275)
T1 sequence (whole entry): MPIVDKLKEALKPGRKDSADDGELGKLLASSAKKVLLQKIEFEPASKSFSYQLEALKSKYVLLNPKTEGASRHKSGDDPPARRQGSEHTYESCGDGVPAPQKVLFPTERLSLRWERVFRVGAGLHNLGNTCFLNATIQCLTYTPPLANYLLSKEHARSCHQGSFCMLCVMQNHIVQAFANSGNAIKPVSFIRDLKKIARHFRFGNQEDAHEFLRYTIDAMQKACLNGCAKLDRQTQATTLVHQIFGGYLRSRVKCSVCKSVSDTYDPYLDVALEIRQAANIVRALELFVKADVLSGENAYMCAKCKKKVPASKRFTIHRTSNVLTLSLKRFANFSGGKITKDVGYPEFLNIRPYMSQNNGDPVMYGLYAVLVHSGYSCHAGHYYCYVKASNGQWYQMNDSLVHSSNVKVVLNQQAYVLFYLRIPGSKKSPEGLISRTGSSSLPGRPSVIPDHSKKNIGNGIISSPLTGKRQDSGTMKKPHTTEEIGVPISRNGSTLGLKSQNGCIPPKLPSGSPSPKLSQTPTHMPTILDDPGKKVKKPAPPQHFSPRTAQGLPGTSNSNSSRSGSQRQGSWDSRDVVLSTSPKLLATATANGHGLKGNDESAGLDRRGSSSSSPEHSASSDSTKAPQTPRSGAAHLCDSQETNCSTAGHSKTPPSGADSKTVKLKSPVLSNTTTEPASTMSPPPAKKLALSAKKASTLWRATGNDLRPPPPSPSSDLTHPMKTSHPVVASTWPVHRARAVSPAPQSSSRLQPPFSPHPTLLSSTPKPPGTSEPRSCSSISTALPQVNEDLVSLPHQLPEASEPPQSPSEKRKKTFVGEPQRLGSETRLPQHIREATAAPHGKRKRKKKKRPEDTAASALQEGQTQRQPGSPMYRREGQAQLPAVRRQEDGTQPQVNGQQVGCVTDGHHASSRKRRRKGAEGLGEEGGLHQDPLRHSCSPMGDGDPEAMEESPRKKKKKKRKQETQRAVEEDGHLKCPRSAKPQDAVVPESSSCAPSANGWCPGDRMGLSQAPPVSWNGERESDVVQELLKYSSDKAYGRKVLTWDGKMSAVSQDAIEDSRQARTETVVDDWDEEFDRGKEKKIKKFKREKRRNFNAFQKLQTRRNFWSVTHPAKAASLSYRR
How it was run: as §1

USP38 = target: T2, USP38 (UniProt Q8NB14)
T2 sequence (whole entry): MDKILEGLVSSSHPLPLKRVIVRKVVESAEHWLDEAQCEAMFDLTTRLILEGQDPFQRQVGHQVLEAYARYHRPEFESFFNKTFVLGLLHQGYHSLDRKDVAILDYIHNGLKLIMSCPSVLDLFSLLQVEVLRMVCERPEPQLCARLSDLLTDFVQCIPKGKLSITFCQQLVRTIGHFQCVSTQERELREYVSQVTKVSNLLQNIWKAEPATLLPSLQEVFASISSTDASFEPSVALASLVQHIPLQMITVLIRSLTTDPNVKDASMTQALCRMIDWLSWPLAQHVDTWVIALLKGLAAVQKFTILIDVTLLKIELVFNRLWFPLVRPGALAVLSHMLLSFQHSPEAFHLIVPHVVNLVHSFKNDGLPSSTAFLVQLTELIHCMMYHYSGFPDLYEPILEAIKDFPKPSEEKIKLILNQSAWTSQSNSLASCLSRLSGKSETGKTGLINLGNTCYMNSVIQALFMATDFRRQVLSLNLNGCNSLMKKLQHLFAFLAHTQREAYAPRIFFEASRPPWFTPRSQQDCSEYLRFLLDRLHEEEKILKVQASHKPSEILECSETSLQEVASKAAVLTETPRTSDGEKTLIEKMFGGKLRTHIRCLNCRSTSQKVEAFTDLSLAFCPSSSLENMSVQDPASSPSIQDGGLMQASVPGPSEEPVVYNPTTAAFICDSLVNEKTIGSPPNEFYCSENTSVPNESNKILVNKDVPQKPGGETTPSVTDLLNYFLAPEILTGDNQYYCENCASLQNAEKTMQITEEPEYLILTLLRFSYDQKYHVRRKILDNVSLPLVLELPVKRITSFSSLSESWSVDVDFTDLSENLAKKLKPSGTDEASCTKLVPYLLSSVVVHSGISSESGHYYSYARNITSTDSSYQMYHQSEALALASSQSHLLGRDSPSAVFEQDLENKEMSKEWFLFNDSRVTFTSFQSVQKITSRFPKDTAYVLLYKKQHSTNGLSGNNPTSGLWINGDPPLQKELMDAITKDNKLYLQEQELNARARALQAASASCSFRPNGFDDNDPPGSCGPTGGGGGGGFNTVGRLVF
How it was run: as §1

USP39 = target: T3, USP39 (UniProt Q53GS9)
T3 sequence (whole entry): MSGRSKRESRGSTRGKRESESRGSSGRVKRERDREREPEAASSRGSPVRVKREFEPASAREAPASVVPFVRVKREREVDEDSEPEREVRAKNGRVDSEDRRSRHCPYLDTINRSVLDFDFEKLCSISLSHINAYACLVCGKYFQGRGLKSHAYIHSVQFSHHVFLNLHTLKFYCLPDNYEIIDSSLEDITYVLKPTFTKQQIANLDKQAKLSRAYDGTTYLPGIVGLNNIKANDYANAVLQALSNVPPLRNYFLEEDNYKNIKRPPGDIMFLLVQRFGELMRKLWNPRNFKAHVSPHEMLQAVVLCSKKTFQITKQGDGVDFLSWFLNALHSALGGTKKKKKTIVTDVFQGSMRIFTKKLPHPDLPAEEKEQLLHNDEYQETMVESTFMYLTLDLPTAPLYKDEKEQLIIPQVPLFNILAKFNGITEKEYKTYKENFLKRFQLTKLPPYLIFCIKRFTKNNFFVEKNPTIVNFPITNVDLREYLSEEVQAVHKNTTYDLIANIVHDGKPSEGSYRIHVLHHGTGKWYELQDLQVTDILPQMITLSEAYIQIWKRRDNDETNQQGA
How it was run: as §1

USP4 = target: T4, USP4 (UniProt Q13107)
T4 sequence (whole entry): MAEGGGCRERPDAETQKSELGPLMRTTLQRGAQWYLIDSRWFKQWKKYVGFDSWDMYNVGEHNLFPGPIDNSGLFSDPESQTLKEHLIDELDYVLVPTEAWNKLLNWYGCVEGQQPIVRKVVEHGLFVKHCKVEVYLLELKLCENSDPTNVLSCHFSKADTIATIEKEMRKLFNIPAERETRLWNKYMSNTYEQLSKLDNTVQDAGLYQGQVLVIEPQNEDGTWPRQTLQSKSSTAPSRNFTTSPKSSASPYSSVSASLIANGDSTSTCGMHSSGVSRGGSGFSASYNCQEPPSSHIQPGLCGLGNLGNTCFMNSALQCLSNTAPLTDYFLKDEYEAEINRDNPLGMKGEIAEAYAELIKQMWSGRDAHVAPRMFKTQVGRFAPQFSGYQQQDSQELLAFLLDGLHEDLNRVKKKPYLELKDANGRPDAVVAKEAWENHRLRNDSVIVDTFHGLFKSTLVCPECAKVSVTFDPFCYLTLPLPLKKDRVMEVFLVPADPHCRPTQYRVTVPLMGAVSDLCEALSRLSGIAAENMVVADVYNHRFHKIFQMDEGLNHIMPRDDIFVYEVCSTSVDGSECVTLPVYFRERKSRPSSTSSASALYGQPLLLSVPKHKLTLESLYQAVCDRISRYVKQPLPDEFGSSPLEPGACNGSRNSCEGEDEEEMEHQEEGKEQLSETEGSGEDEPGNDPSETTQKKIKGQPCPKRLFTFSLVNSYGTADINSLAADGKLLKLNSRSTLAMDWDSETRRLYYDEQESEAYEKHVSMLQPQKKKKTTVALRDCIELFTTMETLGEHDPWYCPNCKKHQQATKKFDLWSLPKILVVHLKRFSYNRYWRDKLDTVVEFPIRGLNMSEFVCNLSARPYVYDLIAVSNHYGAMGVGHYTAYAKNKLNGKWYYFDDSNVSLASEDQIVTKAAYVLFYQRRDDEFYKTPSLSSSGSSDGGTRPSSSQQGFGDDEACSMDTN
How it was run: as §1

Measured: log2 ratio of Biotin-Ahx-Ub-VS probe labelling

O=C(O)C1Cc2ccccc2CN1C(=O)CCl (stereo not given)
inactive: USP34 -0.101 | USP36 -0.224 | USP38 -0.252 | USP39 -0.281 | USP4 -0.207
